# Data from PubChem BioAssay (NCI).
# About 79,000 compounds went through this panel and 15% of them were active in at least one assay; those are over-represented in the sample as a whole. A number with no mark means an inactive call. Active and inactive are the calls of the source. No stated cut-off is given here; in the data, active means growth inhibition above about 70%; inactive means the rest.
# Legend:
# [1] = NCI Yeast Anticancer Drug Screen. Data for the rad50 strain (AID 155);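 further: 0% = growth of vehicle-only cultures of the same strain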; settings: S. cerevisiae rad50 strain growth inhibition, stronger effect = higher value
# Procedure, shortened: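 Vehicle-treated cultures provide the reference for the growth inhibition reported for compound-exposed, repair-deficient yeast.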
# [2] = NCI Yeast Anticancer Drug Screen. Data for the mec2-1 strain (AID 157); settings: S. cerevisiae mec2-1 strain, stronger effect = higher value
# Procedure, shortened: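 Yeast mec2-1 mutant treated with compound. Readout: growth inhibition vs vehicle controls.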
# [3] = NCI Yeast Anticancer Drug Screen. Data for the sgs1 mgt1 strain (AID 161);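 further: 0% = growth of cultures given vehicle only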; settings: S. cerevisiae sgs1 mgt1 strain, stronger effect = higher value
# Procedure, shortened: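 Inhibition of yeast growth, normalised to vehicle-treated controls, is reported for a strain bearing genetic alterations in DNA damage repair.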
# [4] = NCI Yeast Anticancer Drug Screen. Data for the cln2 rad14 strain (AID 165);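 further: 0% = growth equal to vehicle treated cultures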; settings: S. cerevisiae cln2 rad14 strain, stronger effect = higher value
# Procedure, shortened: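 cln2 rad14 yeast strain; compound exposure; growth inhibition read vs vehicle controls.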
# [5] = NCI Yeast Anticancer Drug Screen. Data for the bub3 strain (AID 167); settings: S. cerevisiae bub3 mutant strain, stronger effect = higher value
# Procedure, shortened: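 Mutant yeast screening strain plus compound; vehicle-treated cultures serve as the 0% inhibition reference.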
# [6] = NCI Yeast Anticancer Drug Screen. Data for the mlh1 rad18 strain (AID 175); settings: S. cerevisiae mlh1 rad18 strain growth inhibition, stronger effect = higher value
# Procedure, shortened: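 Yeast w/ defined DNA-repair lesions; compound exposure; growth vs vehicle controls → % inhibition.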
# [7] = at 5.0 µM (retest, dose inferred, filed as 0.5)
# [8] = at 50.0 µM (retest, dose inferred, filed as 5.0)
Structure (SMILES),"growth inhibition [1, 7]","growth inhibition [1, 8]",growth inhibition ([1]; at 50.0 µM),"growth inhibition [2, 7]","growth inhibition [2, 8]",growth inhibition ([2]; at 50.0 µM),"growth inhibition [3, 7]","growth inhibition [3, 8]",growth inhibition ([3]; at 50.0 µM),"growth inhibition [4, 7]","growth inhibition [4, 8]",growth inhibition ([4]; at 50.0 µM),"growth inhibition [5, 7]","growth inhibition [5, 8]",growth inhibition ([5]; at 50.0 µM),"growth inhibition [6, 7]","growth inhibition [6, 8]",growth inhibition ([6]; at 50.0 µM)
Cc1cccc2c(Nc3ccc(NS(C)(=O)=O)cc3)c3ccccc3nc12,55%,94% (active),96.5% (active),-1%,41%,47.3%,1%,17%,28.6%,-7%,19%,-12.7%,-2%,2%,24.6%,-2%,31%,39.3%
Fc1ccc(NC(=S)SCc2ccco2)cc1,5%,87% (active),89% (active),0%,71% (active),61.6%,5%,67%,84.7% (active),1%,24%,42.5%,-5%,34%,26.6%,1%,77% (active),95.4% (active)
CCCCCCCCCCCCCCCCOC(=O)C[n+]1ccc(C(N)=O)cc1,-2%,97% (active),98% (active),-8%,99% (active),98.1% (active),21%,94% (active),98.9% (active),0%,72% (active),69.3%,-3%,97% (active),93% (active),32%,96% (active),98.2% (active)
S=c1sc2ccccc2n1C=Nc1ccccc1,-2%,83% (active),98.9% (active),-5%,97% (active),98.8% (active),-1%,96% (active),98.7% (active),-8%,81% (active),96.2% (active),-1%,96% (active),99.1% (active),-2%,79% (active),98.3% (active)
O=S(=O)(ON=C1C=CC(=NOS(=O)(=O)c2ccccc2)C=C1)c1ccccc1,27%,44%,95.2% (active),6%,55%,94% (active),21%,48%,95% (active),16%,54%,94.1% (active),14%,54%,96.7% (active),48%,76% (active),96% (active)
O=C(O)CCC(=O)c1ccc2c(c1)CCCC2,-5%,-1%,71.7% (active),-9%,19%,42.1%,-5%,0%,77.2% (active),1%,25%,-24.1%,-16%,-48%,20.7%,0%,-6%,77.6% (active)
O=C(O)CN(CCN1CC(=O)OC(=O)C1)CCN1CC(=O)OC(=O)C1,4%,61%,89.9% (active),-1%,49%,88.5% (active),8%,29%,86.5% (active),-8%,46%,70.5% (active),4%,88% (active),72.5% (active),8%,41%,84.3% (active)
C1=NN(c2ccccc2)C2c3ccccc3CCCC12 (centres undefined),8%,98% (active),99.2% (active),18%,99% (active),98.7% (active),8%,99% (active),99% (active),-4%,98% (active),98.8% (active),5%,99% (active),99.1% (active),-2%,99% (active),98.7% (active)
O=C(CSSCC(=O)Nc1ccccc1)Nc1ccccc1,-6%,15%,29.6%,1%,35%,17.5%,1%,-10%,54.8%,-5%,10%,48.2%,-12%,6%,22.8%,-12%,19%,22%
CCOC(=O)N/N=C/c1ccc([N+](=O)[O-])o1,11%,61%,89.9% (active),2%,35%,81.8% (active),3%,62%,92.2% (active),1%,19%,52%,17%,77% (active),82.1% (active),17%,78% (active),94% (active)
O=C1C=CC(=O)C2C1Cc1ccccc1C2c1ccccc1 (centres undefined),15%,97% (active),98.8% (active),26%,98% (active),99.3% (active),58%,98% (active),99% (active),9%,92% (active),98.8% (active),14%,98% (active),98.8% (active),23%,98% (active),98.5% (active)
O=C1c2c(Br)c(Br)c(Br)c(Br)c2C(=O)N1c1nccs1,-1%,51%,75.4% (active),-4%,72% (active),70.8% (active),-10%,54%,75% (active),-20%,25%,45.5%,11%,70% (active),69.4%,21%,72% (active),72.3% (active)
Cc1ccccc1NC(=O)Cc1csc(N=Nc2c(O)[nH]c3ccccc23)n1,18%,17%,-33.6%,1%,1%,-42.9%,1%,-2%,-6.95%,9%,-6%,-12.1%,25%,25%,-11.1%,15%,17%,-27.7%
CC(SC1=CC(=O)c2c(O)ccc(O)c2C1=O)C(=O)O (centres undefined),9%,-19%,22.6%,-4%,-2%,11.8%,19%,5%,19.9%,-5%,-6%,-27.6%,-6%,-5%,4%,-5%,-6%,25.1%
Clc1ccc(C(CCOc2ccccc2Br)Cn2ccnc2)c(Cl)c1 (centres undefined),89% (active),98% (active),99.7% (active),75% (active),99% (active),99.7% (active),82% (active),99% (active),99.7% (active),68%,99% (active),97% (active),89% (active),99% (active),99.7% (active),79% (active),99% (active),95.3% (active)
Ic1ccc2c(c1)N(c1ccccc1)c1cc(N=c3ccc4nc5ccc(I)cc5n(-c5ccccc5)c-4c3)ccc1N2,-3%,15%,81.5% (active),12%,4%,93.6% (active),-4%,-13%,76% (active),1%,29%,91.8% (active),-8%,11%,97.3% (active),-7%,18%,93.9% (active)
O=C1C2CCCC3CCCC(C(=O)N1O)C32 (centres undefined),89% (active),96% (active),91.9% (active),90% (active),98% (active),93% (active),70% (active),94% (active),93.5% (active),52%,69%,74.7% (active),93% (active),97% (active),92% (active),87% (active),97% (active),90.3% (active)
[O-][n+]1ccccc1Sc1nc(Sc2cccc[n+]2[O-])nc(Sc2cccc[n+]2[O-])n1,98% (active),99% (active),89.8% (active),99% (active),99% (active),91.7% (active),99% (active),98% (active),92.7% (active),98% (active),98% (active),90% (active),98% (active),99% (active),90.3% (active),100% (active),99% (active),88.4% (active)
